Experimental data taken from the supplement of paper PMC3334620.
Whole data set: some 33,000 sequences, median “E-score (-0.5 to 0.5)” near -0.036, cut for the highest 2% near 0.37. This excerpt belongs to a sample that is enriched for the highest values.

Target: T1, Yer064c (UniProt P40041)
T1 sequence: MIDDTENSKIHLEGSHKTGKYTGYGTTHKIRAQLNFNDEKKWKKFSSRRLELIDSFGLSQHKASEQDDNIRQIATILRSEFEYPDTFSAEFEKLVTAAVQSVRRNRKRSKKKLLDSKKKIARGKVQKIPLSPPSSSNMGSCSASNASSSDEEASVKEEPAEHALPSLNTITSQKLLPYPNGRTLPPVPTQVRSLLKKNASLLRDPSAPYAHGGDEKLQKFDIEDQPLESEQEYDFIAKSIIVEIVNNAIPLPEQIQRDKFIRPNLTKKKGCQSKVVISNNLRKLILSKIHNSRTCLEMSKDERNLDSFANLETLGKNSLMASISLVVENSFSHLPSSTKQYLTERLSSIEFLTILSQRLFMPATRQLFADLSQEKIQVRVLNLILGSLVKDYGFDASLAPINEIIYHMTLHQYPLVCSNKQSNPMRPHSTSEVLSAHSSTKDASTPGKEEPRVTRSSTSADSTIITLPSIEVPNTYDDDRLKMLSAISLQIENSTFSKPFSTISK
Test: PBM E-score (8-mer binding enrichment) (E-score (-0.5 to 0.5)); higher = stronger / more preferred TF binding
Settings: protein concentration: 200 nM; construct: GST-full length
Procedure: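 Universal 'all 10-mer' protein binding microarrays (Agilent AMADID 015681) probed with GST-tagged S. cerevisiae TFs (full-length or DBD) made by in vitro transcription/translation (PURExpress), about 100-200 nM. Bound TF was detected with fluorescent anti-GST. Each ungapped 8-mer (which stands for itself and its reverse complement) is scored by the PBM enrichment score (E-score), a modified Wilcoxon-Mann-Whitney statistic from -0.5 to +0.5, computed with the Universal PBM Analysis Suite. Scale: above 0.35 generally sequence-specific binding.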

| Sequence | PBM E-score |
| --- | --- |
| AATCATCC | 0.468 |
| CGAGTCTC | 0.307 |
| ATGTAGTC | 0.382 |
| AAGCATAT | 0.0236 |
| CGAGTCAA | 0.444 |
| AGTGATGA | 0.261 |
| CGTCAAGA | -0.229 |
| AGACTCAC | 0.457 |
| CCGGCTGA | 0.165 |
| AGTCACGG | 0.469 |
| GACTCTAA | 0.381 |
| CTATAGTC | 0.37 |
| TACAGTGA | 0.211 |
| ACTCTCAC | 0.173 |
| CGATGTGA | 0.103 |
| CGGGAATC | 0.0615 |
| AACTAAGC | 0.0808 |
| AACGCTCA | -0.103 |
| AAGGCTGT | -0.161 |
| CACTCATG | 0.222 |
| GGTACTCA | 0.381 |
| AAGTTGTA | -0.0146 |
| CACGTGTA | -0.0349 |
| CTGACTAA | 0.48 |
| TCAACAGA | 0.211 |
| GAAGATCA | 0.02 |

| Sequence | PBM E-score |
| --- | --- |
| CATGATCC | 0.0741 |
| ATCCTGGG | -0.0196 |
| GATTTACC | 0.00206 |
| CATCTGTA | -0.0129 |
| AGCTGACT | 0.458 |
| TGGCTCAA | 0.332 |
| AGGACTAG | 0.275 |
| GACTCCGA | 0.417 |
| ACCCATAT | 0.216 |
| TACTACTA | 0.0844 |
| TCGACCCA | 0.0521 |
| AAGATTAC | 0.241 |
| GACTCATA | 0.477 |
| GAAGCCTA | -0.143 |
| ATTAGCCG | -0.106 |
| CCTCACCG | -0.033 |
| ACCCAACA | -0.144 |
| ATTGAGTG | 0.149 |
| GCGTTGCC | -0.252 |
| ATATATCA | -0.0122 |
| GTAGCATA | -0.262 |
| CGATTTAA | 0.188 |
| GAAGAGTA | 0.0801 |
| GCGTCAAC | -0.156 |
| CCGTTATC | 0.0125 |
| GAAGAGTC | 0.426 |

| Sequence | PBM E-score |
| --- | --- |
| GGTCGTAA | -0.0401 |
| ACCAACGA | -0.0117 |
| CAGGACTC | 0.344 |
| AGAAGTAT | 0.0717 |
| ACGACTGC | 0.19 |
| CTTACTCC | 0.128 |
| AATCACCG | 0.42 |
| CACTCATA | 0.259 |
| AGTCAATA | 0.383 |
| GTCATCGA | 0.389 |
| AACCAACC | -0.128 |
| CCTTGGTA | 0.00702 |
| CTGAATCA | 0.455 |
| CTGGCCGC | -0.163 |
| CACTAGTA | -0.0969 |
| AACCCATA | 0.111 |
| CGGTATAC | -0.119 |
| CATTCAAC | 0.0337 |
| AACGTCCG | -0.343 |
| AACTCTGC | 0.0728 |
| AAGACTCC | 0.387 |
| AGTCGTAG | 0.406 |
| AGACGACC | -0.0204 |
| CCTCATTC | -0.176 |
| ACCCTAGA | -0.0589 |
| AGCCATGG | 0.268 |

| Sequence | PBM E-score |
| --- | --- |
| CTGACCCC | -0.221 |
| CGGACTAA | 0.342 |
| AGGATGAT | 0.281 |
| ATGCTTTG | -0.00054 |
| CATCATTC | 0.0981 |
| AATTAGTG | 0.0657 |
| ATGGAAAG | -0.0473 |
| CGAGACTC | 0.369 |
| AGAAGACT | 0.368 |
| GAGACAGC | 0.136 |
| GTTGACAA | -0.00857 |
| AAGAGTCC | 0.303 |
| CAGAGTCA | 0.469 |
| GGTCAGTA | -0.0314 |
| AGTCTTCG | 0.418 |
| ACGACTAA | 0.438 |
| ATAGAGTG | 0.00994 |
| ATCATGAT | 0.378 |
| AAACTAAT | 0.243 |
| CGGAGTCC | 0.307 |
| ACGAGCGA | -0.0924 |
| ATGGCTTG | -0.159 |
| GACTAGGC | 0.297 |
| AATAATCG | 0.104 |
| TATCATCA | 0.0107 |
| AATTATGA | 0.248 |

| Sequence | PBM E-score |
| --- | --- |
| TGCTGAAA | -0.0596 |
| GGACCATA | -0.109 |
| GCAGTCCA | 0.123 |
| ACAGTCTC | 0.146 |
| AAGACTAA | 0.442 |
| ATTAGTCA | 0.484 |
| CGTTAGTC | 0.45 |
| TCGAGCCA | -0.00283 |
| GCAGTCAC | 0.435 |
| ATTGGATC | -0.0186 |
| GAGAATTA | -0.167 |
| GACTTAAA | 0.325 |
| AGCTTGGC | -0.115 |
| ATGGAGTG | -0.143 |
| GGGTCGAA | 0.0364 |
| GAGAGCCA | 0.132 |
| CATAGTCG | 0.374 |
| CTAAGTAA | 0.204 |
| ACCCTCAC | -0.132 |
| GCTCATAA | 0.136 |
| AGTAAAAG | 0.0408 |
| CGACTACG | 0.337 |
| ATTAATCG | 0.269 |
| CCCTCCAA | -0.12 |
| AATCACGC | 0.391 |
| AAGACTAC | 0.413 |

| Sequence | PBM E-score |
| --- | --- |
| ATGCACCC | -0.0692 |
| ACGTCACG | -0.289 |
| CAGTCATG | 0.458 |
| GCTCATCC | -0.0652 |
| ATGACTGA | 0.464 |
| GTGGTGGA | -0.14 |
| GAGACACA | 0.288 |
| CGGACTGA | 0.178 |
| CGAGGGAA | -0.0997 |
| TCCAACCA | -0.132 |
| GAATGCTA | -0.277 |
| AAAAACCT | 0.111 |
| CGGTCATA | -0.0954 |
| CTTACGTA | 0.131 |
| CCCGGCAA | -0.166 |
| CGTAGTCC | 0.262 |
| CCTAGTCG | 0.263 |
| CAATAGTG | 0.0438 |
| AGGAGCGC | -0.205 |
| TTAATCAA | 0.371 |
| CCAGAGGA | 0.00907 |
| GTAGTCGA | 0.263 |
| CCTGGACA | -0.127 |
| CGAGCAGA | -0.0955 |
| AGGTCGTA | 0.0488 |
| ACGGCTAT | -0.24 |

| Sequence | PBM E-score |
| --- | --- |
| GGTTTACA | -0.0888 |
| AAGATACG | -0.0653 |
| GCAGTCAA | 0.281 |
| CCGTTCGA | 0.0719 |
| ACAATCTC | -0.108 |
| AAGTGATT | 0.394 |
| CAATTCCA | -0.297 |
| GGACTAAC | 0.367 |
| CACTCCCA | 0.0058 |
| CACTCGCC | -0.0244 |
| CGTGACGA | 0.0595 |
| AATGGACC | 0.0237 |
| GGACTTAA | 0.188 |
| AGCAACTG | -0.155 |
| CTAATCAG | 0.286 |
| CTGATTTC | 0.222 |
| CGTCGTGA | 0.0738 |
| ATCACCCA | 0.135 |
| AGGTAGGC | -0.231 |
| GATTCAAC | 0.385 |
| CTTCATGC | -0.12 |
| GCTACTAA | -0.101 |
